Several values for one entry are separate records, joined by “and”; a condition that tells them apart may be missing. Equal entries are not always repeated. Results filed as inconclusive are left out. Activity calls are given as the source filed them. Unless noted, no cut-off is given here; in the data, nearly all actives have AC50 up to about 26 µM.

As usually defined, the viability is a read-out of living cells in per cent, often relative to untreated cells. The term AC50 denotes the concentration giving half of the maximal activity seen. What is called IC50 is the midpoint of a concentration-inhibition curve.

Experiment [1] can be described thus: ovarian cancer cell viability with rucaparib, profiling panel, oncology-focused library, rucaparib conditional (AID 1508598;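 active = normalized viability below 100% at a tested concentration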). The conditions noted are these: patient-derived ovarian cancer cells, CellTiter-Glo viability, 144 h, stronger effect = lower value. (In general: ATP-based viability assays read luminescence as a measure of living cells.)
Experiment [2] in a line: growth inhibition of DIPG glioma cells, dose response, cell-based, SU-DIPG-XVII, MIPE5.0, CellTiter-Glo, qHTS (AID 1347060).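 For AC50: cells exposed to compound for 48 hours before viability readout.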 As to conditions: SU-DIPG-XVII viability, CellTiter-Glo ATP luminescence.
Experiment [3] can be described thus: growth inhibition of DIPG glioma cells, dose response, cell-based, SU-DIPG-XIII, MIPE4.0, CellTiter-Glo, qHTS (AID 1347061; cut-off not given, nearly all actives have AC50 up to about 37 µM;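 note: cells exposed to compound for 48 hours before readout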). As to conditions: SU-DIPG-XIII viability, CellTiter-Glo ATP luminescence.
Experiment [4] in a line: growth inhibition of DIPG glioma cells, dose response, cell-based, SU-DIPG-IV, MIPE4.0, CellTiter-Glo, qHTS (AID 1347063; cut-off not given, nearly all actives have AC50 up to about 30 µM;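 note: compound exposure lasted 48 hours before the viability readout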). As to conditions: SU-DIPG-IV viability, CellTiter-Glo ATP luminescence.
Experiment [5] is described as follows: growth inhibition of DIPG glioma cells, dose response, cell-based, SU-DIPG-XIII, MIPE5.0, CellTiter-Glo, qHTS (AID 1347064; cut-off not given, nearly all actives have AC50 up to about 23 µM;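 for AC50: cells exposed to compound for 48 hours before the viability read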). As to conditions: SU-DIPG-XIII viability, CellTiter-Glo ATP luminescence.
Experiment [6] is described as follows: viability loss in pontine glioma line – cell-based, SU-DIPG-XXV, MIPE5.0, CellTiter-Glo, qHTS, dose response (AID 1347065).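 Note: cells exposed to compound for 48 hours before ATP readout.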 As to conditions: CellTiter-Glo ATP luminescence.
Experiment [7] can be described thus: SU-DIPG-VI glioma cell viability, MIPE4.0 library, CellTiter-Glo luminescence, qHTS (AID 1347066; cut-off not given, nearly all actives have AC50 up to about 30 µM;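 note: cells exposed to compound for 48 hours before readout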). As to conditions: CellTiter-Glo ATP luminescence.
A short description of experiment [8]: JHH-DIPG-1 glioma cell viability, MIPE5.0 library, CellTiter-Glo luminescence, qHTS (AID 1347067).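 Note: cells exposed to compound for 48 hours before readout.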 As to conditions: JHH-DIPG-1 glioma viability, CellTiter-Glo ATP luminescence.
Experiment [9] in a line: SU-DIPG-XXV glioma cell viability, MIPE5.0 library, qHTS (AID 1347068; cut-off not given, nearly all actives have IC50 up to about 30 µM;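 for IC50: cells exposed to compound for 48 hours before viability readout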).
A short description of experiment [10]: sensitizers of A549 cells to miR-34 induction, primary screen, imaging, A549 dox-inducible miR-34, nuclei and caspase counts (AID 1347080;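 active = compounds whose cell count with miR-34 switched on is under 0.7 times the count with it off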). As to conditions: A549 miR-34 inducible, Hoechst nuclei count, 48 h.
Experiment [11] can be described thus: survival rescue of mitochondrial mutant cells in low glucose, primary screen, MELAS cybrids, Rieske KO mouse fibroblasts, CellTiter-Glo (AID 1508586;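 active = mean z-score across replicates of 1.96 or higher in either the MELAS or the Rieske mutant cell line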;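 note: z relative to plate mean and SD of compound and empty wells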).
Experiment [12] is described as follows: growth inhibition of DIPG glioma cells, dose response, cell-based, JHH-DIPG-1, MIPE4.0, CellTiter-Glo, qHTS (AID 1347062; cut-off not given, nearly all actives have AC50 up to about 27 µM). The conditions noted are these: JHH-DIPG-1 viability, CellTiter-Glo ATP luminescence.
A short description of experiment [13]: modifiers of HSF1 nuclear foci, imaging, Selleck Cancer Library (AID 1347162; in the data active = plate-normalised HSF1 focus index below about 0.46). As to conditions: human cells, at 10 µM; SSMD: measured here: HSF1 foci SSMD mean; cell count: measured here: cell number; plate-normalised HSF1 focus index: stronger effect = lower value.
Setting [14] is: stronger effect = lower value, cell number ratio, induced over uninduced.
Setting [15] is: measured here: relative caspase fold change +Dox/-Dox.
[16] abbreviates: measured here: total cells with miR-34 induction, stronger effect = lower value.
[17] abbreviates: measured here: total cells without miR-34 induction.
[18] abbreviates: MELAS cybrid survival, CellTiter-Glo 48 h, stronger effect = higher value.
Setting [19] is: Rieske KO mouse fibroblast survival, CellTiter-Glo 72 h.

Turning to `Cc1ccc([C@@H]2O[C@H](CO)[C@@H](O)[C@H](O)[C@H]2O)cc1Cc1ccc(-c2ccc(F)cc2)s1`, the viability in [1] (at 0.313 µM, OCI-P5x cells, with rucaparib 20 µM, 100% = cells with rucaparib alone) was 114% (inactive); in experiment [1] (at 0.313 µM, OCI-P5x cells, without rucaparib), 110% (inactive); in experiment [1] (at 1.25 µM, OCI-C5x cells, with rucaparib 10 µM, 100% = cells with rucaparib alone) it was 119% (inactive); in experiment [1] (at 1.25 µM, OCI-C5x cells, without rucaparib), 122% (inactive); in experiment [1] (at 1.25 µM, OCI-P5x cells, with rucaparib 20 µM, 100% = cells with rucaparib alone), 109% (inactive); in [1] (at 1.25 µM, OCI-P5x cells, without rucaparib), 108% (inactive). Besides, the viability in experiment [1] (at 5 µM, OCI-C5x cells, with rucaparib 10 µM, 100% = cells with rucaparib alone) is 117% (inactive); in experiment [1] (at 5 µM, OCI-C5x cells, without rucaparib), 129% (inactive); in experiment [1] (at 5 µM, OCI-P5x cells, with rucaparib 20 µM, 100% = cells with rucaparib alone), 105% (inactive); in experiment [1] (at 5 µM, OCI-P5x cells, without rucaparib) it was 115% (inactive).
In the case of `CNC(=O)c1c(F)cccc1Nc1nc(Nc2cc3c(cc2OC)CCN3C(=O)CN(C)C)nc2[nH]ccc12`, the AC50 in experiment [2] was 5250 nM (active); in [3] it was 235 nM (active); in experiment [4], 2640 nM (active); in experiment [5] it was 934 nM (active); in [6] it was 661 nM (active); in experiment [7], 83.3 nM (active). Further, the half-maximal activity concentration (AC50) in experiment [8] is 3320 nM (active). In addition, the IC50 in experiment [9] is 14800 nM (active). Moreover, the figures for the fold change in [10] (setting [14]) and in experiment [10] (setting [15]) were 0.926 (inactive) and 0.874, respectively. In addition, the cell count in [10] (setting [16]) was 5320; in [10] (setting [17]), 5750. For the same compound, the z-score in experiment [11] (setting [18]) was -0.536 (inactive); in [11] (setting [19]), -0.594.
On to `CNC(=O)c1ccc2cc(C3(O)CCn4cncc43)ccc2c1` (stereo not drawn), for which the result in experiment [2], in [3], in experiment [12], in experiment [5], in experiment [7] and in experiment [8] was inactive. Besides, the call in [9] was inactive. The fold change in experiment [10] (setting [14]) is 0.927 (inactive); in [10] (setting [15]), 0.607. The cell count in [10] (setting [16]) amounted to 8020; in [10] (setting [17]), 8650. Also, the results for the z-score in [11] (setting [18]) and in [11] (setting [19]) were 0.566 (inactive) and -0.147, respectively.
As for `Cc1ccc2c(c1)C(=O)[C@]1(O)CCN(c3ccccc3)C1=N2`, the AC50 in experiment [2] is 14800 nM (active). Also, the compound was classed as inactive in experiment [3], in experiment [12], in experiment [7], in [8] and in experiment [9]. Further, the fold change in experiment [10] (setting [14]) was 0.934 (inactive) and 0.847 (inactive); in [10] (setting [15]), 0.749 and 0.315. The cell count in experiment [10] (setting [16]) is 6020 and 6690; in experiment [10] (setting [17]), 6450 and 7900. The z-score is -0.292 (inactive) in experiment [11] (setting [18]) and -2.56 in [11] (setting [19]).
For `O=C1CCCC2=C1C(c1[nH]ncc1Cl)N=C(Nc1nc3ccccc3o1)N2` (stereo not drawn), the compound was classed as inactive in experiment [2], in experiment [3], in [12], in [7], in experiment [8] and in [9].
`Cc1cc(Nc2cc(N3CCN(C)CC3)nc(Sc3ccc(NC(=O)C4CC4)cc3)n2)n[nH]1`: the AC50 was 2950 nM (active) in experiment [2]; 18700 nM (active) in experiment [3]; 2960 nM (active) in [4]; 6610 nM (active) in experiment [5]; 332 nM (active) in experiment [6]; 10500 nM (active) in [8]. In experiment [9], the IC50 was 8330 nM (active). In addition, the fold change in experiment [10] (setting [14]) was 0.993 (inactive); in [10] (setting [15]), 0.793. Further, the cell count in [10] (setting [16]) stood at 1560; in experiment [10] (setting [17]) it was 1580; in [13] it was 6720. In addition, in experiment [13], the SSMD was -0.956. In addition, the plate-normalised HSF1 focus index in [13] was 0.958 (inactive). In addition, the z-score in [11] (setting [18]) was 2.79 (active); in [11] (setting [19]), 1.15.
Take `CC(=O)Nc1ccc([C@H](C)C(=O)Nc2ncc(C(C)C)s2)cc1`: the concentration at half-maximal activity (AC50) is 934 nM (active) in [2]; 4690 nM (active) in experiment [3]; 2640 nM (active) in experiment [4]; 2950 nM (active) in [5]; 1860 nM (active) in experiment [6]; 3320 nM (active) in [8]. Besides, the concentration for half-maximal inhibition (IC50) in experiment [9] is 2950 nM (active).

These data come from PubChem BioAssay.
